Test [1] addresses 5'-AMP-activated protein kinase catalytic subunit alpha-2 (Homo sapiens) (UniProt P54646). Conditions: at 1 µM.
The target in test [2] is T1, NUAK family SNF1-like kinase 1 (Homo sapiens) (UniProt O60285).
T1 sequence (whole entry): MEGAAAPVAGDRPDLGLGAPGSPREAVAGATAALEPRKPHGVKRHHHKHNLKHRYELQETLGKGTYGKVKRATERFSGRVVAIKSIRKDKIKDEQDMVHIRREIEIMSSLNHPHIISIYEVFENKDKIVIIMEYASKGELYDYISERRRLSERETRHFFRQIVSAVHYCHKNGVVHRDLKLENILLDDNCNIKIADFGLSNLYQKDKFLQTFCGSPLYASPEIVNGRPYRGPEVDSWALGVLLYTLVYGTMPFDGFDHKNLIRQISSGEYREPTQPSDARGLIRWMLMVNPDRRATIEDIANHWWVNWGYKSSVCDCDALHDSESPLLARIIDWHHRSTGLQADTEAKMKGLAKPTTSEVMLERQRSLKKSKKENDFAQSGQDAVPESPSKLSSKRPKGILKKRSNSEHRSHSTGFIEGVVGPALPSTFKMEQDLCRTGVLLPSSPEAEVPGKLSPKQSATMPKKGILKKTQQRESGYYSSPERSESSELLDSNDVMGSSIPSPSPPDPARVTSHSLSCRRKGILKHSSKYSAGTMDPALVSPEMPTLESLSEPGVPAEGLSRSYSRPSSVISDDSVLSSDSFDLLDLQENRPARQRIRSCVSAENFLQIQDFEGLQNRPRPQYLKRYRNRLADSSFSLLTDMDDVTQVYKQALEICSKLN
Conditions: at 0.1 µM.

In test [3] the target is T1, NUAK family SNF1-like kinase 1 (Homo sapiens). Conditions: at 1 µM.
Test [4] concerns the target T2, Serine/threonine-protein kinase BRSK1 (Homo sapiens) (UniProt Q8TDC3).
T2 sequence (whole entry): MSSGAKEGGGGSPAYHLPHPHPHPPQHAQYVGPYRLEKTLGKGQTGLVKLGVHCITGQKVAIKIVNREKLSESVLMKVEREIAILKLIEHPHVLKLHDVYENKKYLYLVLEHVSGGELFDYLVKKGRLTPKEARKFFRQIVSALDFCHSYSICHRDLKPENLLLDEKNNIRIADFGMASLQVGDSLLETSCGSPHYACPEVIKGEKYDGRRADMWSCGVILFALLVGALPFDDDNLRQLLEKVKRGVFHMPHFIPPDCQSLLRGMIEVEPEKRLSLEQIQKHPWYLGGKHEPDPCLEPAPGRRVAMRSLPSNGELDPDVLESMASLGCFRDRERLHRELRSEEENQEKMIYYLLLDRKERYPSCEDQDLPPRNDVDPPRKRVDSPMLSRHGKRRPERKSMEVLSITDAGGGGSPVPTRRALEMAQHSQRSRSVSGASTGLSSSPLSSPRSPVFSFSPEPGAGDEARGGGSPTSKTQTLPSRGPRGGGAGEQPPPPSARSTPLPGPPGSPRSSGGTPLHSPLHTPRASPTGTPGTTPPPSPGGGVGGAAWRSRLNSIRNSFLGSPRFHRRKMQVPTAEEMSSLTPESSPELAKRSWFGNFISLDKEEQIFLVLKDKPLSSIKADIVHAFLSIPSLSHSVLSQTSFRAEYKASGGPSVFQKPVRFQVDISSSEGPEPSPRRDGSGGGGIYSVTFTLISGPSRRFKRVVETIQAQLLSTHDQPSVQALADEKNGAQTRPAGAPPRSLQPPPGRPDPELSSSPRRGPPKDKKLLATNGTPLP
Conditions: at 0.1 µM.

In test [5] the target is T2, Serine/threonine-protein kinase BRSK1 (Homo sapiens). Conditions: at 1 µM.
The target of test [6] is T3, Serine/threonine-protein kinase BRSK2 (Homo sapiens) (UniProt Q8IWQ3).
T3 sequence (whole entry): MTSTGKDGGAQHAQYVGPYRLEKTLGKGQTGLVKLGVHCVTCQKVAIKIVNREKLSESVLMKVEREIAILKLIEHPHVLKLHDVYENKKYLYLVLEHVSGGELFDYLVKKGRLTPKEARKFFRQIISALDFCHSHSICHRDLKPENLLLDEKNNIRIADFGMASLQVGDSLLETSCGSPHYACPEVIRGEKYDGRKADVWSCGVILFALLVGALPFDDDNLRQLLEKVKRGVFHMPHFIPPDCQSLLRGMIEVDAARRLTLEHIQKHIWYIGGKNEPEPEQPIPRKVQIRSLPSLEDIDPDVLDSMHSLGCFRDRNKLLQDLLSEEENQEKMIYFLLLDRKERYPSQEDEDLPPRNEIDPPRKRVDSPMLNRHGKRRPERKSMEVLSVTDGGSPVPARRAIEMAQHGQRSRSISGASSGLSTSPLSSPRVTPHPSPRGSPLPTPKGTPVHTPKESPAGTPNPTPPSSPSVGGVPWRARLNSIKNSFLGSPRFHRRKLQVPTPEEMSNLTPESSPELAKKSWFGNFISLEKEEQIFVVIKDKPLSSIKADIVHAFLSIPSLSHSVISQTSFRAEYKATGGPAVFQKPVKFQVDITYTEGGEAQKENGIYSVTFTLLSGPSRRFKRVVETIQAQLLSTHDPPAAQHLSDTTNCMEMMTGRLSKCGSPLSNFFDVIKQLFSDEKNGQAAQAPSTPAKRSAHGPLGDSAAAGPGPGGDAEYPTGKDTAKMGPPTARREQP
Conditions: at 0.1 µM.

The target of test [7] is T3, Serine/threonine-protein kinase BRSK2 (Homo sapiens). Conditions: at 1 µM.
Test [8] deals with Calcium/calmodulin-dependent protein kinase type 1D (Homo sapiens) (UniProt Q8IU85). Conditions: at 0.1 µM.
Calcium/calmodulin-dependent protein kinase type 1D (Homo sapiens), sequence (Q8IU85 whole entry, looked up): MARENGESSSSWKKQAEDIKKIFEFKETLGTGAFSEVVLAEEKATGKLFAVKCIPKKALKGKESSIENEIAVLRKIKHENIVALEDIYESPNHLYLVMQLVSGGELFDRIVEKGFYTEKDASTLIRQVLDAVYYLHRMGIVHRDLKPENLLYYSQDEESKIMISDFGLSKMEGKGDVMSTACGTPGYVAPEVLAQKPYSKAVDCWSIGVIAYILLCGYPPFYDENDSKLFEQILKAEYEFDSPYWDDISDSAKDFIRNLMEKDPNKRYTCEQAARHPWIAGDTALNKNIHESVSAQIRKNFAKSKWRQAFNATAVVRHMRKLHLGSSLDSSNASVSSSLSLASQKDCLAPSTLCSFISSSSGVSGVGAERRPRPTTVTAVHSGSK
For test [9] the target is unchanged. Conditions: at 1 µM.
Test [10] deals with Calcium/calmodulin-dependent protein kinase type II subunit alpha (Homo sapiens) (UniProt Q9UQM7). Conditions: at 0.1 µM.
Calcium/calmodulin-dependent protein kinase type II subunit alpha (Homo sapiens), sequence (Q9UQM7 whole entry): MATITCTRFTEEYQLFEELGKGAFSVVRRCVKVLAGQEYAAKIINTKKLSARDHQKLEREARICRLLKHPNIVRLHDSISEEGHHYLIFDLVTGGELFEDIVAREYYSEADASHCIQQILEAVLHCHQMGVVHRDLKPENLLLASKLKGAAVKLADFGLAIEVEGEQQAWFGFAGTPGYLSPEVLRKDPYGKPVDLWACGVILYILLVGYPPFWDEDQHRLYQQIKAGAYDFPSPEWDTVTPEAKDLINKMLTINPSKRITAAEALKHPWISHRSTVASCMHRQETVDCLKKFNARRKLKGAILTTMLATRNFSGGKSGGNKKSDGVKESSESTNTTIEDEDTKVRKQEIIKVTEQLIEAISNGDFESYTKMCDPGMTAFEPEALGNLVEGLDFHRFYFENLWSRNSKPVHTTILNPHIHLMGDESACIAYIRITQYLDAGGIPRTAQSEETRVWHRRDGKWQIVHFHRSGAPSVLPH
Test [11] has the same target. Conditions: at 1 µM.
For test [12], the target named is Calcium/calmodulin-dependent protein kinase type II subunit delta (Homo sapiens) (UniProt Q13557). Conditions: at 0.1 µM.
Calcium/calmodulin-dependent protein kinase type II subunit delta (Homo sapiens), sequence (Q13557 whole entry): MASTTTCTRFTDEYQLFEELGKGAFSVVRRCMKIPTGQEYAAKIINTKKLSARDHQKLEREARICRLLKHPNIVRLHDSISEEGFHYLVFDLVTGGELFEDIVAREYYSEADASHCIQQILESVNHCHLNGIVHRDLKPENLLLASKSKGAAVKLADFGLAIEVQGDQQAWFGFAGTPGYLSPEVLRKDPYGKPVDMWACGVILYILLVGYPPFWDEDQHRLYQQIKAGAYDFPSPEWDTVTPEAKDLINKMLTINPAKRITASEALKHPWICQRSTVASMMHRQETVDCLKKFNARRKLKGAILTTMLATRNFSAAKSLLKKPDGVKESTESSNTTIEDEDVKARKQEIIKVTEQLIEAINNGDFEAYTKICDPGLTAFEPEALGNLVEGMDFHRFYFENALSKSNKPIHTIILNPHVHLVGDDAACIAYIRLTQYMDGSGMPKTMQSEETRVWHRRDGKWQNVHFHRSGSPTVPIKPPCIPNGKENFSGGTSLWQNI
Test [13] has the same target. Conditions: at 1 µM.
The target of test [14] is T4, Calcium/calmodulin-dependent protein kinase type IV (Homo sapiens) (UniProt Q16566).
T4 sequence (whole entry): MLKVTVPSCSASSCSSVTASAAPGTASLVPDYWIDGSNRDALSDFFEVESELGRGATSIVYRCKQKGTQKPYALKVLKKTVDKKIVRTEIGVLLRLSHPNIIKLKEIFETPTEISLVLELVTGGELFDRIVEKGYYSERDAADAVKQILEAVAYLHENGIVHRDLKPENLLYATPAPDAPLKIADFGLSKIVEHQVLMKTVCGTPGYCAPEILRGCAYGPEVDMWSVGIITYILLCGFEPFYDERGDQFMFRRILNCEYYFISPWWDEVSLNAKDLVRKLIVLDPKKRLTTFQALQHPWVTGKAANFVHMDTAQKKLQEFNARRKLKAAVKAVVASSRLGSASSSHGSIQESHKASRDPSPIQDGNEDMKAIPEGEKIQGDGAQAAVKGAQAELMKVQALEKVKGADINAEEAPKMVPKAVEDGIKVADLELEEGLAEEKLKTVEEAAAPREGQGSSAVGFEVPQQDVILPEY
Conditions: at 0.1 µM.

Test [15] concerns the target T4, Calcium/calmodulin-dependent protein kinase type IV (Homo sapiens). Conditions: at 1 µM.
In test [16] the target is T5, Serine/threonine-protein kinase Chk1 (Homo sapiens) (UniProt O14757).
T5 sequence (whole entry): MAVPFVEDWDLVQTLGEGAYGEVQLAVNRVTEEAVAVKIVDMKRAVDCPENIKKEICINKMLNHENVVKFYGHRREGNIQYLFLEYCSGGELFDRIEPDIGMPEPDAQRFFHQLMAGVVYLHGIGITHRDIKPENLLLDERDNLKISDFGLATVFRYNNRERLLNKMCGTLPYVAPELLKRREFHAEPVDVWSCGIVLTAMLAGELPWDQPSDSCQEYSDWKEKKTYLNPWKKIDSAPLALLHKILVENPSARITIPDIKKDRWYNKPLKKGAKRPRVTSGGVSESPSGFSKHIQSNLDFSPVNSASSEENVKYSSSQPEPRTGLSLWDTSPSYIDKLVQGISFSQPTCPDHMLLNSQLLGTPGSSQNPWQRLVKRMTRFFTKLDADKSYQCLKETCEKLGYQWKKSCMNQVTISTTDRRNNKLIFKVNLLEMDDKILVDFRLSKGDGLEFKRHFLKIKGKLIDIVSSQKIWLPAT
Conditions: at 0.1 µM.

For test [17], the target named is T5, Serine/threonine-protein kinase Chk1 (Homo sapiens). Conditions: at 1 µM.
Test [18] addresses Serine/threonine-protein kinase Chk2 (Homo sapiens) (UniProt O96017). Conditions: at 0.1 µM.
Test [19] shares this target. Conditions: at 1 µM.
The target of test [20] is Death-associated protein kinase 1 (Homo sapiens) (UniProt P53355). Conditions: at 0.1 µM.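 Also: reported figure is the mean inhibition of DAPK1.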
Death-associated protein kinase 1 (Homo sapiens), sequence (P53355 whole entry, looked up): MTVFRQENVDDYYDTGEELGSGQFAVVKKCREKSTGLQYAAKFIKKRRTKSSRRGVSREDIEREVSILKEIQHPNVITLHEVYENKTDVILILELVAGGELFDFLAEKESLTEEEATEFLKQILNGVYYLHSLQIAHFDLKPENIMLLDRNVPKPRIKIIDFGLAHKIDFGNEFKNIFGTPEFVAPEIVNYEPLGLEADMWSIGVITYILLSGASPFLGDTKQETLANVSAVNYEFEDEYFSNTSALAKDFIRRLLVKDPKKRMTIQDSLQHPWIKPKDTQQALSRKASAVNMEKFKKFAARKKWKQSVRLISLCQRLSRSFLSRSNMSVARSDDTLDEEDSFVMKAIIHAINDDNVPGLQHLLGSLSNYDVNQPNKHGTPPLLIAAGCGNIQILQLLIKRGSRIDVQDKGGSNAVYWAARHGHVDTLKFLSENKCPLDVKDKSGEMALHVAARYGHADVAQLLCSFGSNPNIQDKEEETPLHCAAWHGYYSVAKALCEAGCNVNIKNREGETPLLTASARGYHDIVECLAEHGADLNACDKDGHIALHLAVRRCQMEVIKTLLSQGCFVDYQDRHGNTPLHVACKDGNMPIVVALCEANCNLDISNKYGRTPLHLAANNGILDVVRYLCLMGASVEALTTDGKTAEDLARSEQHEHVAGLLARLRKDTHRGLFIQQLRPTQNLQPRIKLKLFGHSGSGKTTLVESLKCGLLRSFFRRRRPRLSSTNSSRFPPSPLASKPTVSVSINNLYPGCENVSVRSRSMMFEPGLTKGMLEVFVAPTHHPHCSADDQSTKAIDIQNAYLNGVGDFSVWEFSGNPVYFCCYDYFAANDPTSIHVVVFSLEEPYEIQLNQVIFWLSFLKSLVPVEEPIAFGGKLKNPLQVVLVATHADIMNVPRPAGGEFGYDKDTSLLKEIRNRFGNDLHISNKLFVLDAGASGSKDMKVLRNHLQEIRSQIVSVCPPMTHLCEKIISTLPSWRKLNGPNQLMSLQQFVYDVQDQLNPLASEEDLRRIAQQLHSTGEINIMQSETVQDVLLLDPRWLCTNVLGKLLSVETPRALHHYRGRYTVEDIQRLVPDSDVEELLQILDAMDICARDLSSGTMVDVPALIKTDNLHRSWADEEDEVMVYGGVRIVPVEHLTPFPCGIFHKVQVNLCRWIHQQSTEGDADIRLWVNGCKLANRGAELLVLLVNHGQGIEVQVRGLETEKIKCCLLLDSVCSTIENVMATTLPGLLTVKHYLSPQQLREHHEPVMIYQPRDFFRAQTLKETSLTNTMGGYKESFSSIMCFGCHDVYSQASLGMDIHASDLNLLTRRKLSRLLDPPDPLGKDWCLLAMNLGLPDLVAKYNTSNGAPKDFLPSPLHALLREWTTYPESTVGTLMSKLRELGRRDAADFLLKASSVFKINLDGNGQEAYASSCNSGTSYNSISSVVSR

Consider seven molecules from ChEMBL document CHEMBL1961873, “Compounds: GSK PKIS; Assays: Nanosyn kinase panel” (2012).

Serine/threonine-protein kinase Chk2 (Homo sapiens), sequence (O96017 whole entry): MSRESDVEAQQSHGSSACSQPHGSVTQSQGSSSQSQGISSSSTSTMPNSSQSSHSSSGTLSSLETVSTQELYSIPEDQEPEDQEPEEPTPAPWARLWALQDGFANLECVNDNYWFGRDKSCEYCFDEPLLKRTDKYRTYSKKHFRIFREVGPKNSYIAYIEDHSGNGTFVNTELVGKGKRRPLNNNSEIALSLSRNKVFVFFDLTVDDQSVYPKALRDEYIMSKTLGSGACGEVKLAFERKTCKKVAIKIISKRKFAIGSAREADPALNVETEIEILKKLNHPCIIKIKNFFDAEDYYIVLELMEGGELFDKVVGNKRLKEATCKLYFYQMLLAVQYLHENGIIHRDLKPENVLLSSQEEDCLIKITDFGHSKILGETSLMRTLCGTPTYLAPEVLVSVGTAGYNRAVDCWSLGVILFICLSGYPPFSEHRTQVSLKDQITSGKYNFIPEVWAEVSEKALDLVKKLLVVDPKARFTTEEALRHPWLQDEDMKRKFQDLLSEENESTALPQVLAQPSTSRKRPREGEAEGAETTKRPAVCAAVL
5'-AMP-activated protein kinase catalytic subunit alpha-2 (Homo sapiens), sequence (P54646 whole entry, looked up): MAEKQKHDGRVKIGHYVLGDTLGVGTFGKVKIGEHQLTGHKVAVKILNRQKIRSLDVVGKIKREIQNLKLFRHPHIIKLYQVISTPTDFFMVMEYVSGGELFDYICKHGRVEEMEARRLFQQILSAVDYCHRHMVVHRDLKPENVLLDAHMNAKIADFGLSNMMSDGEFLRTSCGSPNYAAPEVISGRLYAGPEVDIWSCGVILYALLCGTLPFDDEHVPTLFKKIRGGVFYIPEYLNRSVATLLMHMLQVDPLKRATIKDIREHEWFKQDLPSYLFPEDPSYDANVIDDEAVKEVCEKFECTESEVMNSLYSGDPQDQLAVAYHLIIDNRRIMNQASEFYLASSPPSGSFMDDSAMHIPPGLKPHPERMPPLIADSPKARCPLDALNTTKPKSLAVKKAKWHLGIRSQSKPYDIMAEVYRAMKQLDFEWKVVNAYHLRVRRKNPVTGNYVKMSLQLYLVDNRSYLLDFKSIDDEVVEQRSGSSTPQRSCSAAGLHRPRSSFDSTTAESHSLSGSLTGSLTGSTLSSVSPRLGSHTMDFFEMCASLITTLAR

On to `NCc1ccc(-n2c(-c3nonc3N)nc3cnccc32)cc1`, for which the inhibition in [1] came to 8.19%; in test [2], 4.91%; in [3], 7.23%; in test [4], 4.76%; in test [5], 6.27%; in test [6] it was 4.11%. The inhibition in test [7] turned out to be 8.49%; in [8], 2.03%; in [9] it was 4.78%; in test [10], 4.91%; in test [11], 7.05%; in [12] it was 6.42%. Moreover, the inhibition in test [13] was 15.2%; in test [14], -0.16%; in test [15], 4.15%; in test [16], 8.32%; in [17], 12.3%; in test [18] it was 2.9%. Besides, the inhibition is 6.29% in [19] and 7.02% in test [20].

Regarding `CCC(=O)Nc1ccc(C)c(-c2ccc(C(=O)NCC3CC3)cc2)c1`, the inhibition in test [1] came to 2.49%; in [2] it was 0.85%; in test [3] it was 1.36%; in test [4], 1.35%; in test [5], 0.24%; in [6], 1.47%. Besides, the inhibition in test [7] was determined as 2.78%; in [8], 0.77%; in test [9], 1.64%; in [10], 1.27%; in test [11], 1.21%; in test [12] it was 2.68%. In addition, the inhibition in test [13] is 4.75%; in test [14], -0.67%; in test [15], 2.05%; in test [16] it was 0.06%; in test [17] it was -0.8%; in test [18] it was 3.52%. Further, the values for the inhibition in test [19] and in [20] were 5.57% and -0.61%, respectively.

`COc1cc(C)c(N(C)C(=O)CN(C)C)cc1Nc1nc(Nc2cccc(F)c2C(N)=O)c2cc[nH]c2n1`: the inhibition was 3.07% in [1]; 0.7% in [2]; 4.1% in [3]; 0.88% in test [4]; -0.02% in test [5]; 0.05% in test [6]. Moreover, the inhibition in test [7] is 0.83%; in [8], 1.27%; in [9], 2.67%; in [10], 3.48%; in test [11] it was 4.38%; in test [12], 3.09%. For the same molecule, the inhibition in [13] was 3.38%; in [14] it was 1.4%; in test [15] it was 4.78%; in test [16] it was -4.87%; in [17] it was -0.94%; in [18] it was 2.55%. Besides, the inhibition in test [19] came out at 8.44%; in test [20], 0.19%.

Regarding `O=C(NCC1CC1)c1ccc(-c2cccc(C(=O)NC3CC3)c2)cc1`, the inhibition in [1] was determined as 1.74%; in test [2] it was 1.06%; in test [3], 4.26%; in test [4], 1.95%; in test [5], 0.89%; in [6], 1.44%. Also, the inhibition in test [7] was -1.6%; in test [8], 0.99%; in test [9] it was 2.29%; in test [10] it was 2.2%; in test [11] it was 2.74%; in [12], 2.24%. Besides, the inhibition in test [13] is 3.64%; in [14], 0.89%; in test [15], 2%; in test [16] it was -3.93%; in test [17], 2.12%; in [18], 0.96%. For the same molecule, the inhibition in [19] worked out at 0.33%; in test [20], 2.26%.

Regarding `O=C1Nc2ccccc2/C1=C/Nc1ccc(-n2cncn2)cc1`, the inhibition in test [1] was found to be 15.5%; in test [2], 8.76%; in [3], 38.7%; in [4] it was 2.17%; in test [5] it was 17.2%; in test [6], 4.08%. In addition, the inhibition in test [7] was found to be 26.3%; in [8], 0.18%; in test [9], 0.98%; in test [10] it was 3.66%; in test [11], 4.05%; in [12], 2.3%. In addition, the inhibition in test [13] was 6.83%; in test [14], -0.87%; in [15], -2.92%; in [16], 1.77%; in [17], 13.5%; in test [18] it was 3.98%. The inhibition in [19] stood at 14.9%; in test [20], 5.75%.

With `COc1ccc(C2=C(N3CCc4ccccc43)C(=O)NC2=O)cc1`, the inhibition in [1] is 5.49%; in test [2], 3.26%; in test [3], 9.32%; in [4], 1.07%; in test [5], 3.32%; in test [6] it was 2.56%. The inhibition came out at 3.2% in test [7]; 0.57% in [8]; 1.29% in test [9]; 5.74% in [10]; 4.72% in [11]; 4.35% in test [12]. Further, the inhibition is 7.01% in test [13]; 0.45% in [14]; 0.33% in test [15]; 3.53% in [16]; 3.47% in [17]; 3.04% in [18]. The results for the inhibition in [19] and in test [20] were 3.92% and 3.58%, respectively.

Regarding `NC(=O)Cc1ccccc1Oc1nccc(-c2c(-c3ccc(F)cc3)ncn2C2CCNCC2)n1`, the inhibition in test [1] amounted to 2.59%; in [2] it was 0.84%; in [3], 2.97%; in test [4], 4.71%; in test [5], 6.12%; in test [6], 4.74%. The inhibition was 5.25% in test [7]; 0.63% in test [8]; 1.65% in test [9]; 2.81% in test [10]; 2.07% in [11]; 2.62% in test [12]. Further, the inhibition is 2.58% in [13]; 0.99% in test [14]; -0.11% in test [15]; 0.75% in [16]; 5.68% in [17]; 4.2% in [18]. Besides, the results for the inhibition in test [19] and in test [20] were 6.05% and 2.51%, respectively.
